Test results published in PubChem BioAssay (NCI).
This is part of a sample that, as a whole, favours compounds with a hit. Of some 83,000 tested, about 20% had one in any assay.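 Negative percent growth values reflect cell death: -40 means 40% of the cells present at the start died, and -100 means all died.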 Calls of active or inactive are those of the source. The calls were made as follows: active = growth percent below 10; inactive = the rest.

Key:
Assay in all cases: NCI-60 one-dose screen, 48 h (100 = growth as untreated, 0 = no growth, -100 = all killed)
Settings in all cases: 10 µM unless noted
[1] = tested on: NCI-H23 lung
[2] = tested on: NCI-H226 lung
[3] = tested on: NCI-H322M lung
[4] = tested on: HOP-62 NSCLC
[5] = tested on: HOP-92 NSCLC
[6] = tested on: NCI-H522 lung
[7] = tested on: A549/ATCC NSCLC
[8] = tested on: 786-0 renal
[9] = tested on: COLO 205 colon
[10] = tested on: DU-145 prostate
[11] = tested on: K-562 leukemia
[12] = tested on: MALME-3M melanoma
[13] = tested on: MDA-MB-231 breast
[14] = tested on: RXF 393 renal
[15] = tested on: SF-268 CNS
[16] = tested on: SF-295 CNS
[17] = tested on: SF-539 CNS
[18] = tested on: UACC-257 melanoma
[19] = tested on: M14 melanoma
[20] = tested on: NCI-H460 lung

Measured: growth

COc1ccc(N=Nc2c(N)nn3c(N)c(C#N)c(-c4ccc(C)cc4)nc23)cc1
inactive: [1] 62.9% | [2] 54.7% | [3] 78.7% | [4] 63.6% | [5] 19.4% | [6] 48.9% | [7] 43.3% | [8] 80.9% | [9] 85.6% | [10] 42.2% | [11] 36.1% | [12] 93.7% | [13] 42.4% | [14] 65.1% | [15] 67.5% | [16] 58.1% | [17] 52.4% | [18] 92.7% | [19] 61.6%

Cc1ccc2c(c1)nc(-c1ccccc1)n2CC(=O)N=Nc1c(O)[nH]c2ccc(Cl)cc12
active: [1] -66% | [2] -53.5% | [3] -53.8% | [4] -79.7% | [5] -74.2% | [6] -75% | [7] -18.7% | [8] -92% | [9] -87.6% | [10] -38% | [11] -3.37% | [12] -28.6% | [13] -80.5% | [14] -88.4% | [15] 2.28% | [16] -62.4% | [17] -90.3% | [18] -28.2% | [19] -28.4%

S=C(NCCc1ccccc1)Nc1ccc(OCc2nc3ccc(Cl)cc3[nH]2)cc1
inactive: [1] 28.6% | [2] 67.1% | [3] 57.5% | [4] 49.7% | [5] 14.4% | [7] 51.2% | [8] 29% | [9] 43.6% | [10] 37.3% | [11] 10.1% | [12] 56.5% | [15] 52.8% | [16] 60.4% | [17] 17.8% | [18] 74.1% | [19] 46.7%
active: [6] -26.8% | [13] 9.6% | [14] -12.6%

COc1ccc(S(=O)(=O)Nc2ccc(-c3ccc4c(c3)NC(=O)/C4=C\c3ccc[nH]3)cc2)cc1OC
active: [1] -25.1% | [2] -37.8% | [4] 0.497% | [5] 5.85% | [6] 2.96% | [7] -25.8% | [8] -9.09% | [12] -16.2% | [13] -46.1% | [14] -23% | [17] -46.5% | [18] -10.7% | [19] 0.851%
inactive: [3] 31.6% | [9] 39.8% | [10] 10.4% | [11] 28.7% | [15] 65% | [16] 56.1%

COc1cccc(/C=C/c2nc3ccccc3c(=O)n2CC(=O)Nc2ccccc2)c1
active: [4] 4.65% | [8] -8.65% | [13] -29% | [14] 0.184%
inactive: [1] 59.2% | [2] 13.9% | [3] 72.3% | [5] 19.5% | [6] 53.3% | [7] 16.9% | [9] 75.5% | [10] 87.8% | [11] 93% | [12] 56.1% | [15] 69.5% | [16] 48.8% | [17] 11.8% | [18] 67.8% | [19] 47.8%

COc1ccc(-c2cc(C(=O)OCc3ccc(Br)cc3)nn2-c2ccc(S(C)(=O)=O)cc2)cc1OC
inactive: [1] 93.6% | [2] 82% | [3] 90.9% | [4] 75.9% | [5] 69.5% | [6] 52.8% | [7] 78.6% | [8] 75% | [9] 110% | [10] 86.4% | [11] 79.9% | [12] 106% | [13] 70.5% | [14] 62% | [15] 66.5% | [16] 81.4% | [17] 72.4% | [18] 106% | [19] 114%

Nc1nnc(CS(=O)(=O)c2ccccc2)s1
inactive: [1] 107% | [2] 121% | [3] 94.6% | [4] 102% | [5] 86.5% | [6] 80.8% | [7] 102% | [8] 108% | [9] 117% | [10] 113% | [11] 98.9% | [12] 94.1% | [13] 102% | [14] 172% | [15] 105% | [16] 99.2% | [17] 101% | [18] 97.1% | [19] 97.3%

CCc1ccccc1-c1nc(CN[C@@H]2C[C@@H]3C[C@H]([C@H]2C)C3(C)C)c(C)o1
active: [1] -78.7% | [2] -68.7% | [3] -92.5% | [4] -78.9% | [5] -81.5% | [6] -85.9% | [7] -49.7% | [8] -82.1% | [9] -74.8% | [10] -74.9% | [12] -80.5% | [13] -78.3% | [14] -85.1% | [15] 6.04% | [16] -93.5% | [17] -96.5% | [18] -75.8% | [19] -83.5%
inactive: [11] 12.2%

COc1ccc2[nH]c(=O)c(CSc3ccccc3Nc3nccc(-c4ccc(Cl)cc4)n3)cc2c1
active: [6] 4.52% | [14] -4.36%
inactive: [1] 43.2% | [2] 45.7% | [3] 69.5% | [4] 69.2% | [5] 36.6% | [7] 52.5% | [8] 43.4% | [9] 61.8% | [10] 48.7% | [11] 39.7% | [12] 32.1% | [13] 60.9% | [15] 55.1% | [16] 32.8% | [17] 21.7% | [18] 73.4% | [19] 68.5%

COc1ccccc1/C=C/c1cccc(NC(=S)NCCCCN(C)C)c1
active: [1] -97.5% | [2] -71.5% | [3] -87.4% | [4] -51.1% | [5] -60.9% | [6] -66% | [7] -51.7% | [8] -55.3% | [9] -68.2% | [10] -69% | [11] 1.56% | [12] -90.6% | [13] -89.8% | [14] -94.2% | [15] 6.05% | [16] -100% | [17] -93% | [18] -82.6% | [19] -74%

N#C/C(=C/c1ccc([N+](=O)[O-])cc1)c1nnc(NC(=O)c2ccc(-n3c(=O)[nH]c4ccccc4c3=O)cc2)s1
inactive: [1] 91.9% | [2] 87.8% | [3] 97.5% | [4] 85.6% | [5] 101% | [6] 108% | [7] 102% | [8] 104% | [9] 122% | [10] 83.1% | [11] 103% | [12] 91.6% | [13] 89.5% | [14] 87.9% | [15] 110% | [16] 100% | [17] 93.6% | [18] 105% | [19] 120%

O=C(Cn1c(/C=C/c2ccc([N+](=O)[O-])cc2)nc2ccccc2c1=O)Nc1ccccc1
inactive: [1] 54.9% | [4] 49% | [20] 52.5% | [5] 52.1% | [6] 79.5% | [7] 75.7% | [8] 47.2% | [9] 67.2% | [10] 78.6% | [11] 79.6% | [12] 85% | [13] 46.7% | [14] 27.4% | [15] 58.9% | [16] 72.2% | [17] 21.1% | [18] 101% | [19] 81.2%
active: [2] -0.971%

Nc1nn2c(-c3cc4cc(Br)ccc4oc3=O)ccnc2c1N=Nc1ccc(Br)cc1
active: [1] -7.78% | [2] -25% | [4] -11.9% | [5] -5.4% | [13] -43.8% | [14] -31.4% | [16] -37% | [17] -71.4%
inactive: [3] 23.7% | [6] 24.6% | [7] 39.6% | [8] 13.8% | [9] 35.8% | [10] 36.8% | [11] 32.4% | [12] 52.1% | [15] 26.9% | [18] 87.8% | [19] 42.4%

COc1ccc(NC(=O)Cn2c(/C=C/c3cccc(Br)c3)nc3ccccc3c2=O)cc1
inactive: [1] 59.3% | [3] 58.1% | [5] 11% | [6] 42.6% | [7] 16.5% | [9] 70.4% | [10] 79.1% | [11] 86.3% | [12] 48.7% | [15] 65.2% | [16] 48.9% | [18] 71.1% | [19] 50.2%
active: [2] 6.61% | [4] 2.11% | [8] -44.4% | [13] -38.4% | [14] -16.3% | [17] -23.4%

O=C(Cn1c(-c2ccccc2)nc2ccccc21)N=Nc1c(O)[nH]c2ccc(Br)cc12
active: [1] 3.3% | [2] -59.9% | [4] -68.1% | [20] -29.9% | [5] -60.6% | [7] 8.52% | [8] -56.2% | [9] -66.9% | [10] 3.6% | [11] 6% | [12] -20.5% | [13] -56.8% | [14] -80% | [15] -0.321% | [16] -80.4% | [17] -80.9% | [18] 9.11% | [19] 5.92%
inactive: [6] 29.5%

COc1ccc(-c2nc3ccc(-c4nnc(SCc5ccccc5)o4)cc3[nH]2)cc1
active: [1] 8.09% | [2] -76.5% | [3] 0.722% | [4] -72.7% | [20] -15.7% | [6] -16.2% | [7] -5.6% | [8] -62.5% | [12] -74.9% | [13] -67.3% | [14] -75.3% | [15] -6.18% | [16] -75% | [17] -99.7% | [19] 5.59%
inactive: [9] 44.6% | [10] 10.2% | [11] 11.2% | [18] 21.8%
